The entries come from a sample that favours hits as a whole.
PglD DTNB = blocks C. jejuni PglD acetyltransferase activity; inhibition, % at 12.5 µM; purified PglD enzyme, DTNB colorimetric CoA detection; AID 602405; 360,000 tested, 0.098% active; in the data active = inhibition above about 16%, passing the limit was not always enough; inconclusive = no clear call, values can overlap the other calls
PDI inh = inhibitors of human protein disulfide isomerase | PDI insulin aggregation turbidity, A650, 90 min | inhibition, % at 10 µM | 350,000 tested, 0.052% active | P07237;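 active = mean inhibition across replicates of 30% or more, whatever share of single replicates reach that level; inconclusive = mean inhibition below 30% while every single replicate reaches 30%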
ALR inh = blocks human ALR sulfhydryl oxidase activity | P55789 | purified ALR, DTT oxidation, H2O2 HRP-luminol luminescence | inhibition, % (concentration not given with the values) | 290,000 tested, 3.8% active | AID 485317;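 active = mean replicate inhibition above about 79%, with every replicate also reaching it, limit read from the data; inconclusive = only one of the two criteria met; inactive = mean below limit and not every replicate reaching it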
Target sequence (P55789 whole entry, looked up): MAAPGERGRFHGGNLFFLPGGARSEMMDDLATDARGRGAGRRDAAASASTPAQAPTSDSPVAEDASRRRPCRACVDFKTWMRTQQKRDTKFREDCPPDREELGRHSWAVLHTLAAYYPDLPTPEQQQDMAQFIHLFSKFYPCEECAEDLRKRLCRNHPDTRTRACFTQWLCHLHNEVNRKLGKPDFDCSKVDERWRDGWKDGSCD
CendR NRP1 mod = alters CendR peptide binding to human NRP-1 | O14786 | FAM-RPARPAR peptide binding to NRP-1, fluorescence polarization | inhibition, % at 25 µM | 360,000 tested, 0.85% active | AID 602438;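 active = inhibition or corrected inhibition above about 18%, plus a signal ratio from 0.5 to 1.5, limit read from the data, passing the limit was not always enough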
ARNT TACC3 PPI = disrupts binding between human ARNT and TACC3 | AlphaScreen His-ARNT PAS-B/GST-TACC3 binding, luminescence; TACC3 fragment carries E629A point mutation | 390,000 tested, 0.66% active | AID 623870 | inhibition, % at 9.99 µM | Q9Y6A5;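 active = mean inhibition of replicates at least 50% and at least half of replicates each reaching 50%; inconclusive = half or more replicates reach 50% but mean below 50%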
ERp5 inh = blocks human ERp5 reductase activity on insulin; inhibition, % at 9.99 µM; ERp5 insulin aggregation, absorbance 650 nm, 90 min; 350,000 tested, 0.05% active; AID 651711;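 active = mean replicate inhibition above about 25%, with every replicate also reaching it, limit read from the data, passing the limit was not always enough; inconclusive = only one of those two criteria met; inactive = neither criterion met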
Target sequence (Q15084 whole entry, looked up): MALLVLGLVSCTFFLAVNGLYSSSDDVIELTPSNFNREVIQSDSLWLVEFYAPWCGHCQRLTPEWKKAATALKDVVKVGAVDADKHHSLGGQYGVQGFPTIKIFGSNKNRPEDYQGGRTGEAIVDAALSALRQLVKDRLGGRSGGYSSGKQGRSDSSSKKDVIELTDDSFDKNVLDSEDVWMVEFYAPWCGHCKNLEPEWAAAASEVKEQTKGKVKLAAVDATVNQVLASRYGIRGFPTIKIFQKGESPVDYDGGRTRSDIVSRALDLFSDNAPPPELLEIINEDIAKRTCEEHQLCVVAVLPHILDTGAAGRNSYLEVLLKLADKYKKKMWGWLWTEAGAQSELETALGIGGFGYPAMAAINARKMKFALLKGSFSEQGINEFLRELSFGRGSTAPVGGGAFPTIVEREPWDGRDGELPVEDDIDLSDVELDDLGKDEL
Each line names hits and unclear results; the compound was inactive in the other large screens.

COc1cc(/C=N/NC(=O)CSCc2ccc([N+](=O)[O-])cc2)cc(OC)c1OC	ALR inh 98.2 (no result: ERp5 inh)
C[C@H]1CN([C@@H](C)CO)C(=O)c2cc(NC(=O)NC3CCCCC3)ccc2O[C@@H]1CN(C)C(=O)Nc1ccc(C(F)(F)F)cc1	none (no result: PDI inh, ALR inh, CendR NRP1 mod)
Nc1cccc(-c2cnc3ccccc3n2)c1	ALR inh 99.3
C[C@H]1CN([C@@H](C)CO)C(=O)c2cc(NC(=O)Nc3cccc4ccccc34)ccc2O[C@H]1CN(C)C(=O)Nc1ccc(C(F)(F)F)cc1	none (no result: PDI inh, ALR inh, CendR NRP1 mod)
O=C1/C(=C\c2ccc(O)c(O)c2)C(c2ccccc2)=NN1c1ccccc1	none (no result: ALR inh)
Cc1cccc(-c2cc(C(=O)Nc3ccc4c(c3)OCCO4)c3ccccc3n2)c1	none (no result: ERp5 inh)
COc1cccc(=O)c2c(C)n(-c3ccc(C(=O)O)cc3)c(C)c12	none (no result: PglD DTNB)
CCN(CC)c1ccc(NC(=O)c2ccc(NC(=O)C3CCCO3)cc2)c(C)c1 (stereo unspecified)	ALR inh 99 (no result: ERp5 inh)
CCn1c(CN2c3ccccc3Sc3ccccc32)n[nH]c1=S	ALR inh 98
Cc1ccc(N2CCN(CCCN3C(=O)C4CCCN4C3=O)CC2)cc1 (stereo unspecified)	ALR inh 98 (no result: PglD DTNB)
Cc1ccc(S(=O)(=O)NCCNC(=O)N2CCOCC2)cc1	none (no result: ERp5 inh)
COc1ccc(C(=O)NC(=S)NNC(=O)Cc2cccs2)cc1	ALR inh 99 (no result: ERp5 inh)
O=[N+]([O-])c1cc(CSC2=NCCN2)ccc1O	none (no result: ALR inh)
COc1cc(/C=C/CN2CCC(CO)(CC3CCCCO3)CC2)ccc1O (stereo unspecified)	ALR inh 92 (no result: PglD DTNB)
COc1cc(OC)cc(C(=O)NC(=S)NNC(=O)Cc2cccs2)c1	ALR inh 99 (no result: ARNT TACC3 PPI)
CCCSc1nc(O)c(C2OC(=O)c3c2ccc(OC)c3OC)c(=O)n1-c1ccccc1 (stereo unspecified)	none (no result: ARNT TACC3 PPI, ERp5 inh)
Fc1cnc(N2CCOCC2)nc1N1CCOCC1	CendR NRP1 mod 21.0 (no result: PglD DTNB)
COc1ccc(CN(C)C[C@H]2Oc3ccc(NS(=O)(=O)c4ccc(Cl)cc4)cc3CC(=O)N([C@H](C)CO)C[C@@H]2C)cc1	none (no result: PglD DTNB, PDI inh, ALR inh, CendR NRP1 mod, ARNT TACC3 PPI)
Cc1ccc(-c2nc(CSCC(=O)N3CCN(c4ccccn4)CC3)c(C)o2)cc1	ALR inh 98.5 (no result: PDI inh)
O=C(Nc1nc(-c2cccs2)cs1)c1ccc(Cl)s1	ALR inh 97.5
Nn1c(SCC(=O)Nc2ccc(F)cc2)nnc1C1CCCCC1	none (no result: ERp5 inh)
Cn1c(CCNC(=O)c2ccc(Cl)cc2)n[nH]c1=S	ALR inh 96.4 (no result: ERp5 inh)
Cc1cc(SCC(=O)Nc2ccc(O)cc2)n2ncc(-c3ccccc3)c2n1	none
C=C[C@@H](COC(C)=O)N(Cc1ccccc1[N+](=O)[O-])S(=O)(=O)c1ccc(Br)cc1	none (no result: PglD DTNB, PDI inh, ALR inh, CendR NRP1 mod, ARNT TACC3 PPI)
COc1cccc(N2CCN(C(=O)Nc3ccccc3Cl)CC2)c1	ALR inh 87 (no result: ARNT TACC3 PPI)
O=C(N[C@H]1CC[C@H](CCNC(=O)c2ccccc2F)O[C@@H]1CO)c1ccc2c(c1)OCO2	none (no result: PDI inh, ALR inh, CendR NRP1 mod)
Cc1ccc(-c2cc(-c3n[nH]c(=S)o3)c3ccccc3n2)cc1	ALR inh 98.3 (no result: PglD DTNB)
CN1c2ccccc2C(C)(C)[C@]12C=Cc1cc(O)ccc1O2	ALR inh 87.8 (no result: ERp5 inh)
Oc1ccccc1C=NN1CCCCCC1	none (no result: PglD DTNB, ALR inh, ARNT TACC3 PPI)
CN1CCN2c3ccccc3CC(C#N)(C#N)C2C1 (stereo unspecified)	none (no result: PglD DTNB, PDI inh, ALR inh, ARNT TACC3 PPI)
Cc1ccc(C2=NN(C(=O)CCl)C(c3cccs3)C2)o1 (stereo unspecified)	ALR inh 98 (no result: PglD DTNB)
Cc1cc(SCc2ccc(Cl)c(Cl)c2)nc(=O)[nH]1	none
Cc1csc(NC(=O)CSc2nnc(C)c(=O)n2N)n1	ALR inh 99
O=C(NCc1cccs1)C1CCCN(S(=O)(=O)c2cnc[nH]2)C1 (stereo unspecified)	none (no result: ALR inh)
CCOc1cc(/C=C/c2cc(C(=O)O)c3ccccc3n2)ccc1O	ALR inh 89 (no result: ERp5 inh)
O=C(N/N=C\c1ccc(-c2ccccc2[N+](=O)[O-])o1)C1COc2ccccc2O1 (stereo unspecified)	ALR inh 75 (no result: ERp5 inh)
c1ccc2c(c1)CC/C2=N/Nc1nc2ccccc2[nH]1	ALR inh 99.1
Cc1ccc2c(CC(=O)N3CCN(S(=O)(=O)c4ccccc4)CC3)coc2c1	none (no result: ALR inh)
CO[C@@H]1CN(C)C(=O)c2ccc(NC(=O)Nc3cccc(F)c3)cc2OC[C@@H](C)N(C(=O)Nc2c(C)noc2C)C[C@H]1C	none (no result: PDI inh, ALR inh, CendR NRP1 mod)
C/C(=N\NC(=O)CCCNc1cccc(C)c1)c1ccncc1	ALR inh 93 (no result: PglD DTNB)
CC(C)c1ccc(C2c3[nH]c4ccccc4c3C[C@H]3C(=O)N(c4ccccc4C(=O)N4CCC[C@H]4C(=O)O)C(=O)N23)cc1 (stereo partly specified)	ALR inh 98 (no result: PDI inh)
Cc1ccc(N/N=C2/CCCNC2=O)cc1	ALR inh 90.0 (no result: ERp5 inh)
COc1cccc(S(=O)(=O)N2CC[C@H]3[C@@H](CO)N(C)c4ccc(C#Cc5ccc(F)cc5)cc4[C@H]32)c1	none (no result: PDI inh, ALR inh, CendR NRP1 mod)
Cn1c(N/N=C/c2cccs2)nc2c1c(=O)n(Cc1ccccc1)c(=O)n2C	ALR inh inconclusive (no result: ERp5 inh)
O=C(NCCc1ccccc1)C1CCCN(c2ncnc3c2nc2n3CCCCC2)C1 (stereo unspecified)	none
Oc1ccc(-c2n[nH]c(=S)n2-c2ccc3c(c2)OCCO3)c(O)c1	ALR inh 85.9 (no result: ERp5 inh)
COc1cc(C2Nc3ccccc3NC3=C2C(=O)CC(C)(C)C3)cc(OC)c1OC (stereo unspecified)	none
Cc1nnsc1C(=O)N1CCCC(Nc2ccc(C(C)C)cc2)C1 (stereo unspecified)	none
O=C(c1ccc(OCC2CCCO2)cc1)N1CCc2ccccc2C1 (stereo unspecified)	none
O=C(CSc1nc2ccccc2c(=O)n1-c1ccc(F)cc1F)Nc1ccc2c(c1)CCC2	CendR NRP1 mod 22 (no result: PglD DTNB, ARNT TACC3 PPI)
O=C1CC(c2ccc(O)cc2)Oc2cc(O)cc(O)c21 (stereo unspecified)	ALR inh 99.0
CC(C)C[C@@H](CN1CCC[C@@H]1CN1C(=O)C(=O)NC[C@@H]1Cc1ccccc1)N1C[C@H](Cc2ccc(O)cc2)N(CCc2ccccc2)C(=O)C1=O	PDI inh 48 (no result: ALR inh)
CN1c2ccc(-c3cccc(C#N)c3)cc2[C@@H]2[C@@H](CCN2C(=O)C2CCCCC2)[C@@H]1CO	none (no result: PglD DTNB, PDI inh, ALR inh, CendR NRP1 mod, ARNT TACC3 PPI)
CC(=O)Nc1ccc(NC(=O)CCCSc2nc3ccccc3s2)cc1	none (no result: PglD DTNB)
O=C1NC[C@H](Cc2ccc(O)cc2)N(CC2CCCCC2)C1=O	PDI inh 34
Cc1cc(C)n2c(SCC(=O)Nc3ccccc3)nnc2n1	none (no result: PDI inh)
CCOC(=O)/C(C#N)=C/C=C1/C=CC=CN1C	ALR inh 95

Source: PubChem BioAssay
